# Only a selection was taken, and hits are over-represented in it overall.
# KDM5B inh – Primary screen for KDM5B Histone Demethylases FDH-coupled qHTS; Lysine-specific demethylase 5B (Homo sapiens), Q9UGL1; Potency, µM (series often up to 57.7 µM), usual class: inhibitors; KDM5B demethylase, FDH-coupled NADH fluorescence (FDH is formaldehyde dehydrogenase); 220,000 tested, 2.6% active; AID 1347165, 2019; active means well fitted inhibition curve with a large enough effect; further: nearly all actives have a fitted effect of over 70% in size
# Target sequence (Q9UGL1 whole entry, looked up): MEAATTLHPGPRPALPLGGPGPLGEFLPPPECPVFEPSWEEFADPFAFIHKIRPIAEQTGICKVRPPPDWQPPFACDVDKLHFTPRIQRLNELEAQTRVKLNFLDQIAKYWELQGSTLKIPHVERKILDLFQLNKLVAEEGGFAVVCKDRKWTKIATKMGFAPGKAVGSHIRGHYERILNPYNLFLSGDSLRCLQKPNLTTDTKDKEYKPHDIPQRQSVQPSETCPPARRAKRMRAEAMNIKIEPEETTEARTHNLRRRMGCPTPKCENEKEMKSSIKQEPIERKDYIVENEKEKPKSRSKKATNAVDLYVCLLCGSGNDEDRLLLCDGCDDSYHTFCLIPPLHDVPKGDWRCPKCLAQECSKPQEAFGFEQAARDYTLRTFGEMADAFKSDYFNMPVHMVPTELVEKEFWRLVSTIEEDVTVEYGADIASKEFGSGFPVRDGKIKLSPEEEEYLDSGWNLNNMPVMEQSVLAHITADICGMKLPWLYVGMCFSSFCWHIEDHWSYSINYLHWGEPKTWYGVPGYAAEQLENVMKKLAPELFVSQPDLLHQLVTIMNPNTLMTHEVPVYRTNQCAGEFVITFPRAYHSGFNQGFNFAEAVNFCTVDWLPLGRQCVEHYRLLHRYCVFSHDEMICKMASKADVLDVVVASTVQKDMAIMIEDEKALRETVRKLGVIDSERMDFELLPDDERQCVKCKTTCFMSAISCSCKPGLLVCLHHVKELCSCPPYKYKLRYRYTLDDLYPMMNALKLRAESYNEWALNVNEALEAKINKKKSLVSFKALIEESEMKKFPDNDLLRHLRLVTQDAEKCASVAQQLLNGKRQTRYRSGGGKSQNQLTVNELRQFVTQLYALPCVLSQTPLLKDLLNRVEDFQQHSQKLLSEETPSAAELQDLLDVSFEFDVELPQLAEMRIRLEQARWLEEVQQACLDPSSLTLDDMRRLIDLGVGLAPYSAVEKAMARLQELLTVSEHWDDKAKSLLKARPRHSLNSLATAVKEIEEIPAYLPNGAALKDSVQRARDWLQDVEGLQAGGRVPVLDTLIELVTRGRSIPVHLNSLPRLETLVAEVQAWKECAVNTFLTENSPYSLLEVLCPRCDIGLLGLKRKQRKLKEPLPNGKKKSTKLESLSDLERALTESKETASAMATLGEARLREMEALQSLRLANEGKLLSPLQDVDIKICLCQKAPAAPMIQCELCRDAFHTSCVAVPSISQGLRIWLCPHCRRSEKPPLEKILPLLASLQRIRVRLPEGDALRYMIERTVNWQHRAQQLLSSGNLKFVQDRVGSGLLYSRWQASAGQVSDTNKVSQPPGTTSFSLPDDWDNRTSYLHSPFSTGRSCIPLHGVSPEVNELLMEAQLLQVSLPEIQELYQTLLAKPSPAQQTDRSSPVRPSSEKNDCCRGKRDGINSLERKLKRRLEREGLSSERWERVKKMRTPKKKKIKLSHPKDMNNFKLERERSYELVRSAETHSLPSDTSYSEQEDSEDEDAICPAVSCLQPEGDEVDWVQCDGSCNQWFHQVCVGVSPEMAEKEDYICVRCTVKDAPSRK
#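 Coupled FDH/NAD⁺ fluorescence readout. KDM5BΔAP 200 nM final; compound titration, 10 min RT preincubation; substrate mix 12.5 µM H3K4me3, 25 µM 2-OG, 50 µM Fe(II), 100 µM ascorbate, 0.25 mM NAD⁺, 0.25 U/mL FDH; ΔRFU over 30 min.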
# Hits are given with their value; 0 = inactive.
SMILES,KDM5B inh
COc1ccccc1-c1cc2c(nc1OC)nc(CC1CC1)n2C,40µM
O=C(NCC1Cn2cccc2C(=O)N1Cc1ccccc1)c1n[nH]c(=O)c2ccccc12 (stereo not given),0
O=C1Cc2c(-c3ccc4c(c3)OCO4)n[nH]c2CN1CC1CCOCC1,0
COc1cc2c(cc1OC)C(C[C@H]1CN(S(=O)(=O)c3cccc(C#N)c3)CC[C@H]1CC(=O)O)=NCC2,0
O=C(N[C@@H]1CCC[C@@H]1C(=O)N1CCN(c2ncccn2)CC1)c1ccncc1,0
O=C(Nc1ccc2oc(-c3cccc(Br)c3)nc2c1)c1ccc2c(c1)OCCO2,0
COc1ccc(OC)c(C2CCCN2C(=O)NCCn2ccnc2)c1 (stereo not given),0
COc1ccccc1CCC(=O)Nc1cccn2nc(C(C)C)nc12,0
CCN(CC)C(=O)CCc1c(C)nn(-c2ccccc2)c1Oc1ccc(F)cc1F,0
CCCN(C)C(=O)c1nn(CCC)c(=O)c2ccccc12,0
COc1ccc(C(=O)Oc2ccc(C(C)(C)C)cc2)cc1Br,0
Cc1cc(C(=O)CSc2ccc(Cl)cc2)c(C)[nH]1,0
Cc1oc(-c2cccs2)nc1CC(=O)Nc1ccccc1OCC(F)(F)F,0
Cc1cc2nc3n(c(=O)c2n1CC(=O)Nc1ccc(C(C)C)cc1)CCCCC3,0
COC(=O)c1ccc(C)c(NC(=O)Cc2cc(C)ccc2OC)c1,0
O=C(Nc1ccc2nnc(-c3ccc(C(=O)N4CCSCC4)cc3)n2c1)C1CCC1,28µM
COc1ccc(CCc2nc3nccc(-c4ccc(OC)cc4)n3n2)cc1,25.1µM
Cc1ccc(C(=O)N2CCC(c3n[nH]c(=O)n3Cc3ccc(F)cc3)CC2)cc1C,0
O=C(NCc1cccc(Cl)c1)c1ccc2nc(N3CCCCC3)sc2c1,0
CCc1noc(-c2ccn3c(CNC(=O)c4ccc(C)c(F)c4)nnc3c2)n1,0
COc1ccccc1CCNC(=O)c1sc(NCC(C)C)nc1C,0
Cc1ccc(/C=N/NC(=O)c2ccccc2C)cc1,0
COc1ccc2c(c1C)CCC/C2=N\OC(=O)c1ccccc1F,0
CSc1nnc(NC(=O)c2cc(=O)c3cc(Cl)cc(Cl)c3o2)s1,0
Cc1ccc(-c2c(NC(=O)c3ccco3)oc3ccc(Cl)cc3c2=O)cc1,0
SMILES,KDM5B inh
C/C(=N/Nc1ccc(S(N)(=O)=O)cc1[N+](=O)[O-])c1ccc(C)cc1,0
O=C1Nc2ccc(-c3ccc4c(c3)OCO4)cc2C(=O)N2CCN(C(=O)C3CCCC3)C[C@@H]12,22µM
O=C(Cc1n[nH]c(=O)c2ccccc12)NC(c1ccccc1)C1CC1 (stereo not given),0
Cc1ccc(F)cc1NC(=O)CN1N=C(c2ccccc2)c2cc(Cl)ccc2S1(=O)=O,0
CCN(CC)C(=O)CC1COc2ccc(C(=O)NCCOC)cc2N1C (stereo not given),28µM
O=C(Nc1ccc(Cl)cc1Cl)C1C2CC/C=C\CC/C=C/CCC21 (stereo not given),0
CCCN(C)C(=O)CC1COc2ccc(C(=O)NCCOC)cc2N1C (stereo not given),31.6µM
O=[N+]([O-])c1cnc(NS(=O)(=O)c2ccccc2[N+](=O)[O-])s1,0
CC(C)(Oc1nn(CC2CCOCC2)c2ccccc12)C(=O)NCCc1ccccc1,35µM
COc1ccc(/C=C2\N=C(c3ccc(Br)cc3)NC2=O)cc1OC,0
CCc1nc2nccc(-c3ccc(Br)cc3)n2n1,15.8µM
COc1ccc(C(=O)N2CCN(C(=O)C3CCCCC3)C[C@@H]2C(=O)N[C@H]2CCCNC2=O)cc1,0
CN1C(=O)c2ccc(NC(=O)Cn3nc4c(cc3=O)CCCC4)cc2C1=O,28.2µM
O=[N+]([O-])c1cc(S(=O)(=O)Nc2ccc(Cl)cc2)ccc1N/N=C/c1ccccc1Cl,0
CCn1nnc2cc(C(=O)Nc3nc(-c4ccc5c(c4)CCC(=O)N5)cs3)ccc21,0
COC(=O)c1ccc(COC(=O)c2csc3c2CCCC3)o1,0
COC(=O)c1sc(NC(=O)C2CCCCC2)c(C(=O)OC)c1C,0
COc1ccc(C2=C(O)C(=O)N(Cc3ccco3)C2c2ccc(C(C)C)cc2)cc1 (stereo not given),0
CC(C)c1nc2c(c(-c3ccc(Cl)cc3)n1)CCN(CC1CCCCC1)CC2,35.5µM
CCCOc1ccc(NC(=O)COc2ccccc2C)c2cccnc12,0
CN1CCCN(C(=O)C2CCCN(Cc3ccncc3)CCC(=O)NCC2)CC1 (stereo not given),0
COc1ccccc1C1=NS(=O)(=O)N(C)C(C(=O)Nc2cc(OC)c(OC)c(OC)c2)=C1,0
O=C(O)CCn1ncc2cc(OCC3CCN(C(=O)Cc4ccccc4)CC3)ccc21,0
CCN(CC)S(=O)(=O)NCc1ccnc(Oc2ccc(OC)cc2)c1,0

# Screening results: PubChem BioAssay, National Center for Advancing Translational Sciences (NCATS)
